Test [1] deals with Nuclear receptor coactivator 1 (Homo sapiens) (UniProt Q15788). Kind of test: NCOA1 GAL4-fusion reporter inhibition – cell-based, luminescence, quadruplicate, confirmation (AID 588820).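 Note: 0% = DMSO wells and 100% = gossypol 36 µM treated wells.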 Conditions: HEK293 GAL4-SRC1 luciferase reporter, at 3.6 µM, stronger effect = higher value.
A short description of test [2]: repression of VP16-driven luciferase reporter – cell-based, luminescence, high throughput, counter-screen for SRC1 inhibitor project (AID 588824; in the data active = inhibition above about 25%). The conditions noted are these: cell-based VP16 transactivation luciferase luminescence; at 3.6 µM; stronger effect = higher value.

Unmarked numbers belong to inactive results. The source made the active and inactive calls.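 Rule for the calls, unless noted: active = mean inhibition above 46.68%, the untreated control wells mean plus 3 SD; inactive = the rest.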

For 34 compounds, inhibition results are on record in PubChem BioAssay.

Nuclear receptor coactivator 1 (Homo sapiens), sequence (Q15788 whole entry, looked up, the tested form may be a part): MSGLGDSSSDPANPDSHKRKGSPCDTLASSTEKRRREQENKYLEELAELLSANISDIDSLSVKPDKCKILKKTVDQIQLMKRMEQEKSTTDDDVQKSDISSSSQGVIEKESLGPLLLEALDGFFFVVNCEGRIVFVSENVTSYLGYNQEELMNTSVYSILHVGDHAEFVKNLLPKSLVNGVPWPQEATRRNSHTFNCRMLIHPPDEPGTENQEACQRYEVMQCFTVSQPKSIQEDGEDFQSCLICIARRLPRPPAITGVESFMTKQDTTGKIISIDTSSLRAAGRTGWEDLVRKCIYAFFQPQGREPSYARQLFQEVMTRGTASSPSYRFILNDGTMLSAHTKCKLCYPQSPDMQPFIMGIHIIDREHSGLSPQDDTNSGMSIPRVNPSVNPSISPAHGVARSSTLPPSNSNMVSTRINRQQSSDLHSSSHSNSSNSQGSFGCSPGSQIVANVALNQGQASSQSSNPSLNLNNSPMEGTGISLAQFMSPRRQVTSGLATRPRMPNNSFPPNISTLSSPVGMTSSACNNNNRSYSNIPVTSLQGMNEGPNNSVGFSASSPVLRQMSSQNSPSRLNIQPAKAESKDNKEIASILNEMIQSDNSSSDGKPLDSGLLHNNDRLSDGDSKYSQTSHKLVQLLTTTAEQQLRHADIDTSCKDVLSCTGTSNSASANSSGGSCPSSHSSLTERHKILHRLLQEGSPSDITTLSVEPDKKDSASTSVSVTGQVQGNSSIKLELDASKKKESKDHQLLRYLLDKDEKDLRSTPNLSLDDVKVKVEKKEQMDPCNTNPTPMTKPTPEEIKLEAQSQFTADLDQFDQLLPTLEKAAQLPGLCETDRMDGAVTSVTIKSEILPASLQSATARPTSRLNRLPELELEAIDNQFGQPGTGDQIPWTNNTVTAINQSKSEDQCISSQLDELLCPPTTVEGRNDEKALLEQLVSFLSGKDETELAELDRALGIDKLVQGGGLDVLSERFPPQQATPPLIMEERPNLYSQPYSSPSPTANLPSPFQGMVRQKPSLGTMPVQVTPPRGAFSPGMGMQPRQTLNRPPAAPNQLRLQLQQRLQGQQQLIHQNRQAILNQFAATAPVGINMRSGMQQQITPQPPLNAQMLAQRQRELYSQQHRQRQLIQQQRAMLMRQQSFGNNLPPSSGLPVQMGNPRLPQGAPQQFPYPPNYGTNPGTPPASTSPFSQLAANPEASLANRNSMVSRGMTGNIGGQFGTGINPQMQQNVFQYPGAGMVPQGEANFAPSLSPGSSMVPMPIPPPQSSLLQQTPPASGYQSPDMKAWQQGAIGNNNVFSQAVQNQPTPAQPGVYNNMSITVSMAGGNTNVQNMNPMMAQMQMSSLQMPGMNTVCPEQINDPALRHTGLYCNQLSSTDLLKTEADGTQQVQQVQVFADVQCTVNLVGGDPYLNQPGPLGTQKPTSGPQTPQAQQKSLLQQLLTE

As usually defined, the inhibition is the relative decrease from the control value, in per cent. For `CN(CC(=O)Nc1c(Cl)cccc1Cl)C(=O)CNC(=O)c1ccc2ccccc2c1`, the inhibition in test [1] was -23.2%; in test [2] it was -11.1%.
As for `CCCN(CCC)CCCNC(=O)c1cn(C)c2ccc(S(=O)(=O)N(C)C3CCCCC3)cc2c1=O`, the inhibition was -13.7% in test [1] and -9.68% in test [2].
The matching figures for `CC1Sc2n(c3ccccc3[n+]2C)N=C1c1ccccc1` (stereo not drawn): -6.75% and 11.7%.
The matching figures for `CC(CNC(=O)c1cc(COc2ccc3ncccc3c2)on1)c1ccccc1` (stereo not drawn): -0.59% and 3.38%.
Taken in the same sequence, the figures for `O=C(Nc1ccc(Cl)c(Cl)c1)c1cccc(S(=O)(=O)NCc2cccnc2)c1` were 6.28% and 25.9% (active).
As for `Cc1cccc(NC(=O)CSc2nnc(NC(=O)C3CC3)s2)c1C`, the inhibition in test [1] is -3.25%; in test [2], 6.7%.
Taken in the same sequence, the figures for `CC(=O)/C(=C/c1ccccc1)C(=O)Nc1ccccc1C` were 5.97% and 23.8%.
Taken in the same sequence, the figures for `COc1ccc(-c2ocnc2C(=O)NCc2nn(-c3ccccc3)nc2C)cc1` were -0.81% and 15%.
In the case of `COc1ccc(CCN2C(=O)C3C4C=CC(C3C2=O)C2C(=O)N(CCc3ccc(OC)c(OC)c3)C(=O)C42)cc1OC` (stereo not drawn), the inhibition in test [1] was -5.96%; in test [2], 11.5%.
Taken in the same sequence, the figures for `CN1CCN(c2ccccc2/C=C2/C(=O)Nc3ccccc32)CC1` were -7.17% and 10.8%.
Taken in the same sequence, the figures for `OC(CN1CCN(c2cccc(Cl)c2)CC1)c1ccccc1` (stereo not drawn) were -16.2% and -6.51%.
Take `CC(C)C(=O)NC(Nc1cccc([N+](=O)[O-])c1)C(Cl)(Cl)Cl` (stereo not drawn): the inhibition in test [1] was 1.13%; in test [2], 0.4%.
Taken in the same sequence, the figures for `CC[n+]1c(/C=C/Nc2ccccc2)oc2ccccc21` were 36.7% and 28.5% (active).
The matching figures for `Cc1ccc2nc(NC(=O)CCCC(=O)O)sc2c1`: 45.4% and 37.5% (active).
Taken in the same sequence, the figures for `CN1C(=O)[C@H](Cc2ccc([N+](=O)[O-])cc2)NC1=S` were 27.2% and 26.4% (active).
Take `CC(C)(C)OC(=O)N(CCc1ccccc1)Cc1ccc(OCc2cccc(NC(=O)C3CCCC3)c2)cc1`: the inhibition was -0.88% in test [1] and -7.49% in test [2].
Taken in the same sequence, the figures for `Cc1ccc(NNC(=O)C(=O)N2CCCCC2)cc1` were -16.9% and 11.6%.
Taken in the same sequence, the figures for `CC1CCN(C(=O)Cn2c3ccc(F)cc3c3nc4n(c(=O)c32)CCCS4)CC1` were 4.67% and 3.44%.
The matching figures for `CC(CC(=O)Nc1ccc(Cl)c(S(=O)(=O)N2CCOCC2)c1)c1ccccc1` (stereo not drawn): 1.13% and 38.6% (active).
In the case of `Cc1cc(NCc2cccnc2)no1`, the inhibition is -7.64% in test [1] and 9.01% in test [2].
The matching figures for `CCOc1ccc(NC(=O)NCCCSC2CCCCC2)cc1`: -7.9% and -11.4%.
The matching figures for `Cn1c(=O)[nH]c(=O)c2c1nc(N1CCCCC1)n2CC(O)COc1ccc([N+](=O)[O-])cc1` (stereo not drawn): -27.8% and -19%.
Taken in the same sequence, the figures for `CC1(C)CC(=O)c2sc(N)nc2C1` were -9.15% and 0.81%.
With `CCOC1(OCC)OC(c2ccccc2)=C(C#N)C(C=Cc2ccccc2)C1(OCC)OCC` (stereo not drawn), the inhibition in test [1] was 0.8%; in test [2] it was 4.67%.
The matching figures for `Cc1ccc(S(=O)(=O)NNC2=NS(=O)(=O)c3ccccc32)c(C)c1`: -17.6% and -7.56%.
Taken in the same sequence, the figures for `CCc1nc(Nc2ccncc2)c2oc3ccccc3c2n1` were 12.3% and 12%.
With `COc1ccc(CCNc2c3ccccc3nc3ccccc23)cc1OC`, the inhibition was -6.86% in test [1] and 26.2% (active) in test [2].
The matching figures for `O=C(CN1CCN(Cc2ccc(Cl)cc2)C1=O)NCCCN1CCOCC1`: -13.2% and -10.7%.
The matching figures for `CCNC(=O)C1(C)CCCN(Cc2ccc3ccccc3c2Br)C1` (stereo not drawn): 11% and 13.3%.
Taken in the same sequence, the figures for `Cc1cccc(NC(=O)CSCC(=O)N2CCCc3ccccc32)c1` were -14.1% and -4.48%.
Consider `CCOC(=O)c1c(NC(=O)c2c(-c3ccccc3)noc2C)sc(C)c1-c1ccccc1`, for which the inhibition in test [1] was 39.9%; in test [2], 78.2% (active).
The matching figures for `CCOC(=O)N1CCN(C2=Nc3cccc4cccc2c34)CC1`: -13.8% and -0.04%.
Taken in the same sequence, the figures for `Cc1ccc(S(=O)(=O)CC(CN2CCCCC2)N2CCCCC2)cc1` (stereo not drawn) were 4.8% and -1.35%.
Taken in the same sequence, the figures for `CCOc1ccc(NC(=O)CN(C)C(=O)C2CCN(c3ncnc4sc(C)c(C)c34)CC2)cc1OCC` were 0.38% and 3.14%.
